In the supplement of paper PMC3334620:
In all, about 33,000 sequences were measured (“E-score (-0.5 to 0.5)”: median about -0.0034, highest 2% from about 0.25 on). Only a selection was taken, and the highest values are over-represented in it overall.

The sequences below were run against T1, Yap3 (UniProt P38749) (assay: PBM E-score (8-mer binding enrichment) (E-score (-0.5 to 0.5)); higher = stronger / more preferred TF binding). Conditions: protein concentration: 100 nM; construct: GST-full length.
T1 sequence: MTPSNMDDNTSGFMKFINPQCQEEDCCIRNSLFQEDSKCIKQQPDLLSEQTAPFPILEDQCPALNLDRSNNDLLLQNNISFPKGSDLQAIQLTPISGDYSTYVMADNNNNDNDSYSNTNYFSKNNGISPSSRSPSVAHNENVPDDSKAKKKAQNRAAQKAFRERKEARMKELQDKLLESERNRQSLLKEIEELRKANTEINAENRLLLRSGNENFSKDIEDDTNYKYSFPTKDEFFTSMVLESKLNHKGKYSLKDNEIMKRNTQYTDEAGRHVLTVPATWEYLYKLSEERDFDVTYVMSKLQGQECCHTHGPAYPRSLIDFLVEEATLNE
Method in brief: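 The E-score, a modified Wilcoxon-Mann-Whitney statistic, was computed by the Universal PBM Analysis Suite for every ungapped eight-base word pooled with its reverse complement. Scans behind it were normalised with masliner after bound GST-tagged yeast transcription factors were detected with fluorescent anti-GST. The proteins, at about 100-200 nM, had been applied to universal all-10-mer Agilent arrays made double-stranded by primer extension.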

Sequence	PBM E-score
AAATCCTT	-0.0476
CTGGGCGC	-0.229
ACCATCAC	0.0126
AGTTGTGC	0.0195
ATCCGATG	0.0814
AGTAAGTA	0.221
GGTCGCGA	0.0906
AATTGTTG	0.0159
AAGAACAC	0.147
GATTACGA	0.291
CCAAATAC	-0.144
TAATGGAA	0.256
CTATAAGA	0.182
ATTATTCG	0.274
GGAAGGTA	-0.0252
ATCTAGAT	-0.0211
ACATATTG	0.11
CATTTTCC	0.193
ACCAAATG	0.0905
ACTACGTG	-0.166
CCACCCAA	-0.0309
ATGGCAAT	0.0617
ATTAACAG	0.0676
AATTGGAG	-0.0503
GAAATAAA	0.14

Sequence	PBM E-score
AATAGTAC	0.0612
CTAATGTA	0.148
GTCAAAGA	-0.0517
GACTGAAA	0.0541
GAACGCTC	-0.11
CTCCTCCC	-0.358
CGTGCGAG	-0.0121
GTAATTAC	0.306
CCAAGAAA	-0.00981
CGACCCCA	-0.16
AAAAATTA	0.29
TGCGTGAA	0.107
AGATGGAA	-0.0109
CTGTGACA	0.0329
GATCAACA	-0.0544
TAATCCAA	0.24
AACGTAAC	0.201
GTCCTATA	-0.0462
TACATACA	0.209
GCGTTGCA	-0.112
ATATTCTA	0.175
CGAGTTGA	0.0975
CATGATTA	0.28
CACTACTG	0.0352
ATATACAA	0.322

Sequence	PBM E-score
TAATAGAA	0.257
AAAGACCT	0.0294
AATTATTA	0.311
CGGCGATC	-0.086
AAGATACT	-0.0357
CGGTAATA	0.202
CTATTAAA	0.135
CATTTCAA	0.265
CATAATCG	0.187
AACGGTCG	0.105
AAATTAGT	0.283
AATTTCAG	0.0354
AATAGTAT	0.229
ATTACGAG	0.228
CGTCTGAA	-0.104
CGTATTAC	0.231
ATTCCTTG	-0.113
AGTAGATA	0.273
AAGAAGCA	0.119
CTAAAATA	0.148
GCAGCAAA	-0.0366
GTTTTAAA	0.235
CAGAAACC	0.0742
GACATGTA	0.162
ATTTCATC	0.269

Sequence	PBM E-score
AAGCGGAC	-0.025
ATTAGTCG	0.12
GCGGCCTA	-0.0845
ACCAATAC	0.0412
GTAAATAC	0.0284
GTATCCGA	-0.0824
ATTACACG	0.0795
GTATAAAC	0.206
AAACGGAA	0.263
CTCTAAAC	0.167
ACGGCGCA	0.0681
CAAACTGC	0.0735
CTGAGTAA	0.246
GGAAAACC	-0.11
GTGGTAAA	-0.0974
AAGGCCAC	-0.143
CATAGGCA	-0.0267
AGATTTGG	-0.12
ACCTAAAC	0.122
GCGTGGCC	-0.3
ACATGGGT	-0.0457
GCTTCCCC	-0.346
CAAAAATA	0.332
ATATTAAC	0.274
ATGATTAG	0.124

Sequence	PBM E-score
ACGCGGGG	-0.0549
AAGTTGCC	-0.0508
ACGGCTAT	-0.0939
AAATATGA	0.224
AAACACTC	0.0568
CCCACGTC	-0.122
AGATCCTA	0.0833
CGCATATA	0.00761
TCGGGGAA	0.0864
CGCCACCA	-0.25
GCGATCGC	0.191
ATGTAACA	0.256
CTATATAA	0.121
GACAGGTC	-0.226
CTAGTCAA	-0.0259
CATGACAA	0.143
ATACCAAC	0.202
ATTATCAG	0.0829
ACGCGAAT	0.106
AATTAGAT	0.245
ATATTACC	0.276
GGCATATA	0.268
GCGTATTA	0.148
AGATTACG	0.213
AATATTAG	0.239

Sequence	PBM E-score
ATGAGTAA	0.284
ATAAAGTG	0.271
ATAATATG	0.307
AAAGGCAA	0.254
AAGCGTTC	-0.0829
AACCATAC	0.0832
CTTTATGC	0.109
CAGTAATG	0.0685
AATTAATC	0.0963
AGCTTGCG	-0.219
GTTACTCA	0.161
GATTTGGA	-0.0207
ACTAGCAT	-0.0172
GCATCATA	0.193
ATTGGGCA	-0.0331
CTTTTAAC	0.0122
AACATAAA	0.156
ATATTTTA	0.273
ACAAATTA	0.242
AGCTGTAA	0.0402
ATAATAAG	0.194
ACGCTCAC	-0.0296
ACAGATGG	0.00201
AGTAGAAG	0.0935
ATTTAACG	0.204

Sequence	PBM E-score
CATATCAA	0.275
AAAGGTCT	-0.0778
CATCTGGC	-0.066
AACGAACG	-0.00775
CGAGAGGC	-0.258
GAAATTAC	0.265
GATTTCCC	0.124
CGGAAATA	0.289
TAAAAATA	0.26
GTCAAGTA	-0.12
CCCACCAA	0.0694
CATAGTTA	0.0154
AATATATG	0.304
CATATTAG	0.184
CGGATGAA	0.265
AATATGGA	0.123
ACCAAGAC	0.175
AATATTAC	0.31
GCGTAAAA	0.231
AAACGGAT	0.277
GTGCGAGA	0.0126
CAACCGCC	-0.103
